Assay results reported in PubChem BioAssay (NCATS).
Values joined by “and” are separate entries in the source; they are usually repeats but may differ in a detail not shown here. Equal entries are not always repeated. A number with no mark means an inactive call. Results filed as inconclusive are left out. Active and inactive are the calls of the source. Unless noted, calls follow the shape of the dose curve; as a rule, active = well fitted curve in either direction with a large enough effect (not every such curve was filed as active); inconclusive = small, poorly fitted or top-dose-only effect, or another doubt; inactive = flat fitted curve, though single readings scatter.

Columns and labels:
[1] = AP1 Signaling Pathway (AID 357); conditions: ME-180 (cervical carcinoma) AP-1-bla reporter, EGF-induced, beta-lactamase ratio, 5 h; also: % is scaled to controls: 0 for no effect and ±100 for the full control effect
Summary of the method: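 AP-1-bla ME-180 cells with beta-lactamase reporter under AP-1 response element, stimulated with EC50 EGF; compounds titrated, 5 hours at 37 degrees Celsius. CCF4 read at 460/530 nm ratio; positive and negative modulators judged by AC50.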

[2] = target: Cytochrome P450 1A2 (Homo sapiens) (UniProt P05177); assay: p450-cyp1a2 (AID 410; calls by dose curve; also: potency is read from the fitted curve at half-maximal effect;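 as to activity change, negative = inhibition: -100% = full effect of reference inhibitor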); conditions: recombinant CYP1A2, luciferin-ME demethylation, luminescence; series mostly up to 57 µM
Sequence of Cytochrome P450 1A2 (Homo sapiens) (P05177 whole entry, looked up): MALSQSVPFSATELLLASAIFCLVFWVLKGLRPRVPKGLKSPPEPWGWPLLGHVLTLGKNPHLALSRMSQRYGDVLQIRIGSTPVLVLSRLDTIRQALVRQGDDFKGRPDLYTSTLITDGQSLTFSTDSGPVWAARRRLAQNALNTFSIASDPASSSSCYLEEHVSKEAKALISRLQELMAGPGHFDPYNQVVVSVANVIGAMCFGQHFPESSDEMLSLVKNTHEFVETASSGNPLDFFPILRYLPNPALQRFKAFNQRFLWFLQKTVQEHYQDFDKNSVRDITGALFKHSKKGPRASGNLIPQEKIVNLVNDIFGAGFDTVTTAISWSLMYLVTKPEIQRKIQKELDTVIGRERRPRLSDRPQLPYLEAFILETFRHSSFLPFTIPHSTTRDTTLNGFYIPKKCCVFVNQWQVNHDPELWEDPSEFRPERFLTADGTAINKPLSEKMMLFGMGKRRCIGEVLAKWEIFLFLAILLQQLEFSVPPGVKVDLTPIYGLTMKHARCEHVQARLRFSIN
Summary of the method: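 20nM CYP1A2 with 100uM Luciferin-ME (at Km) in 100mM KPO4; compound preincubated 10 min, NADPH regeneration added, 60 min at room temperature. Luciferin quantified by luminescence after detection reagent; normalized to 57 uM furafylline.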

[3] = NFAT Signaling Pathway (AID 444); conditions: Jurkat NFAT-bla M1, carbachol, beta-lactamase ratio, 5 h;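 also: carbachol stimulus at about its EC50 of 1 µM final; % is scaled to controls: 0 for no effect and ±100 for the full control effect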
Summary of the method: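 Jurkat cells carrying an NFAT-driven β-lactamase reporter and co-transfected muscarinic M1 receptor were treated with compound plus carbachol (1 uM final, an EC50 level) for 5 h at 37 °C. CCF4 loading followed for 1 h at RT; 460/530 nm ratio gave %activity.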

[4] = target: Lysosomal acid glucosylceramidase (Homo sapiens) (UniProt P04062); assay: Glucocerebrosidase-p2 (AID 348; in the data active = potency below about 10 µM; also: potency is read from the fitted curve at half-maximal effect); conditions: purified GBA, blue fluorogenic substrate, 40 min
Sequence of Lysosomal acid glucosylceramidase (Homo sapiens) (P04062 whole entry, looked up): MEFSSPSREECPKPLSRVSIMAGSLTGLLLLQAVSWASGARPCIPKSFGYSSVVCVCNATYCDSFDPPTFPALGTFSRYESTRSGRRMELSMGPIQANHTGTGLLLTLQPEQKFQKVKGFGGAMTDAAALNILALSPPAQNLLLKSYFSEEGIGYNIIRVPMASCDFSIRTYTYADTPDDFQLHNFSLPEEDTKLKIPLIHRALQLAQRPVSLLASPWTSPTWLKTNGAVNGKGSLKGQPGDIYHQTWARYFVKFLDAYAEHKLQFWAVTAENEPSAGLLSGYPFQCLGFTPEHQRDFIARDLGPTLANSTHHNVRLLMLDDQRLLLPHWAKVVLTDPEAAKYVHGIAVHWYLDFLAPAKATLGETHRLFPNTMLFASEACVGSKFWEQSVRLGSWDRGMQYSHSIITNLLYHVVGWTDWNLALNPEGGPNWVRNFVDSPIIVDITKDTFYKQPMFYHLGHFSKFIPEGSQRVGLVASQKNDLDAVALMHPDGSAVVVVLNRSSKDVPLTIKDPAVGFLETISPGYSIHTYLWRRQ
Text: Beta-glucocerebrosidase catalyzes the hydrolysis of beta-glucocerebroside to glucose and ceramide. The inherited deficiency of beta-glucocerebrosidase results in Gaucher disease, which is characterized by a wide variety of symptoms including hepatosplenomegaly, anemia, thrombocytopenia, bony lesions and bone marrow infiltration with characteristic storage cells, known as Gaucher cells. There are also forms of the disorder affecting the central nervous system. Patients with the same genotypes can manifest with diverse clinical presentations and it is believed that improper folding and trafficking of beta-glucocerbrosidase may contribute to the phenotypes observed.
Low molecular weight molecules, acting as chaperones, may potentially restore trafficking of misfolded beta-glucocerebrosidase from the endoplasmic reticulum to the lysosomes, thereby enhancing functional lysosomal beta-glucocerebrosidase activity.
Using normal beta-glucocerebrosidase, an assay was developed to screen for small molecule inhibitors that could potentially act as molecular chaperones on the mutant forms [developed with NIH investigator Dr. Ellen Sidransky#s laboratory]. Two pro-fluorescent substrates were chosen for two screens against a small molecule library. […]
Blue fluorescence substrate assay: […]
Read the plate in Viewlux plate reader (Ex=365(10) and Em=440(10)).

| Structure (SMILES) | activity change, negative = inhibition ([1]; at 17.2 µM (top of the series)) | activity change, negative = inhibition ([1]; at 38 µM (top of the series)) | Potency [2] | activity change, negative = inhibition ([3]; at 17.2 µM (top of the series)) | activity change, negative = inhibition ([3]; at 38 µM (top of the series)) | Potency [4] [µM] | activity change, negative = inhibition ([3]; at 7.69 µM (top of the series)) [%] |
| --- | --- | --- | --- | --- | --- | --- | --- |
| C[N+](C)(C)CCCCCCCCCC[N+](C)(C)C | 5.88% and 0.653% | 6.36% | inactive | -20.5% and -5.13% | -4.26% |  |  |
| Cc1ccc(S(=O)(=O)NC(=O)NN2CCCCCC2)cc1 | -5.47% and 3% | 4.52% |  | -5.82% and -2.02% | -9.25% |  |  |
| C(=C\c1ccccc1)/CN1CCN(C(c2ccccc2)c2ccccc2)CC1 | -4.86% |  |  |  |  |  |  |
| CC(=O)Oc1cc(C(C)C)c(OCCN(C)C)cc1C | 7.18% | 22.7% | 7.94 µM (active) and 3.16 µM (active) |  |  |  |  |
| c1cc(CN2CCCCC2)cc(OCCCNc2nc3ccccc3s2)c1 |  | 6.03% | 15.8 µM (active) and 31.6 µM (active) |  |  |  |  |
| O=C(O)CN(CCN(CC(=O)O)CC(=O)O)CCN(CC(=O)O)CC(=O)O | -3.91% | 10% | inactive | -4.47% | 2.2% |  |  |
| CN(C)C(=O)Oc1ccc[n+](C)c1 | 8.22% | 9.9% | inactive | 4.78% | 12% |  |  |
| CC(C)[N+](C)(CCOC(=O)C1c2ccccc2Oc2ccccc21)C(C)C | 12.1% and 5.76% | 3.91% |  | -48.1% (active) and -94.6% (active) | -63% (active) |  |  |
| CC(C)(C)NCC(O)c1cc(O)cc(O)c1 (configuration not stated) | -16.4% |  |  |  |  |  |  |
| C[C@H](CS)C(=O)N1CCC[C@H]1C(=O)O | -1.77% | 3.53% | inactive | 2% | -1.57% |  |  |
| Cc1scc2c1N(C(=O)CN1CCN(C)CC1)c1ccccc1NC2=O | 4.19% | 15.1% | inactive | -41.8% (active) | -72.8% (active) |  |  |
| CC[N+](C)(C)c1cccc(O)c1 | 1.89% and 0.722% | 2.69% | inactive | -26.4% | -18.1% |  |  |
| CC(=O)OC(C)C[N+](C)(C)C (configuration not stated) | 11.1% |  |  |  |  |  |  |
| COc1ccc(CCN(C)CCCC(C#N)(c2cc(OC)c(OC)c(OC)c2)C(C)C)cc1OC (configuration not stated) | -6.26% |  |  |  |  |  |  |
| Brc1c(NC2=NCCN2)ccc2nccnc12 | -0.374% | 6.19% | inactive | 15.8% | 1.97% |  |  |
| c1ccc2c(c1)CCCC2C1=NCCN1 (configuration not stated) | 6.93% |  |  |  |  |  |  |
| CCn1nc(C(=O)O)c(=O)c2cc3c(cc21)OCO3 | -3.87% and 14.9% | -2.22% |  | 0.808% and 1.97% | 8.98% |  |  |
| NC(N)=NC(=O)Cc1c(Cl)cccc1Cl | 3.24% | 6.16% | inactive | 3.14% | 2.06% |  |  |
| CCOC(=O)C1=C(C)NC(C)=C(C(=O)OC)C1c1cccc([N+](=O)[O-])c1 (configuration not stated) | -25.4% |  |  |  |  |  |  |
| C[n+]1cc2c3c(ccc2c2ccc4cc5c(cc4c21)OCO5)OCO3 | -119% (active) | -111% (active) | 3.98 µM (active) and 10 µM (active) |  | -48.1% (active) |  |  |
| CN1CCN(CC(=O)N2c3ccccc3C(=O)Nc3cccnc32)CC1 | -3.75% and 6.17% | 9.42% | inactive | -94.8% (active) |  |  |  |
| CN/C(=C\[N+](=O)[O-])NCCSCc1ccc(CN(C)C)o1 | -3.39% | -6.59% |  | -7.07% | 1.99% |  |  |
| O=C1NCN(c2ccccc2)C12CCN(CCCC(c1ccc(F)cc1)c1ccc(F)cc1)CC2 | -2.84% | 1.17% | 12.6 µM (active) |  |  |  |  |
| CC(C)NNC(=O)c1ccncc1 | 5.09% | -0.742% | inactive | -0.394% | -0.596% |  |  |
| CC1=NS(=O)(=O)c2cc(Cl)ccc2N1 | 5.8% and -6.56% | -8.76% | 7.94 µM (active) and 3.16 µM (active) and 2 µM (active) | -1.94% and 7.03% | 2.63% |  |  |
| O=C(O)CP(=O)(O)O |  |  | inactive |  | 3.66% | > 11.4 | -1.52 |
